Bioassay records (PubChem BioAssay)
TDP1 cell CPT: DT40-hTDP1 cell growth loss with CPT; hit rate 12% among 420,000; chicken DT40 Tdp1-/-;hTDP1 cells + 20 nM CPT, ATP luminescence, 48 h; Potency, µM (highest dose often 46.2 µM), most hits filed as inhibitors; note: nearly all actives have a fitted effect of over 55% in size
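Chicken DT40 Tdp1-/- cells stably complemented with human TDP1 were seeded at 400 cells/well in medium containing 20 nM camptothecin, exposed to pin-transferred compounds, and grown at 37 °C for at least 48 hr. Viability was read as ATP luminescence.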
TGFb SMAD3 inh: blocks TGF-b signaling. HepG2 CAGA-GFP TGF-b/SMAD3 reporter, GFP fluorescence, 18 h; TGF-beta stimulated, 500 pg/mL final. Potency, µM (top dose mostly 46.1 µM), usual class: inhibitors. hit rate 1.2% among 410,000. AID 588855; note: nearly all actives have a fitted effect of over 65% in size
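HEPG2 CAGA-GFP reporter cells (1000/well, DMEM with 1% FBS) received compounds, then recombinant TGF-beta at 500 pg/mL final for 18 hours at 37 degrees C. Per-cell GFP summed per well was normalised to unstimulated and stimulated DMSO controls before curve fitting.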
TDP1 inh: TDP1 (human) enzyme inhibition. Q9NUW8. Potency, µM (doses to about 130 µM), actives largely listed as inhibitors. hit rate 0.28% among 350,000. recombinant TDP1, AlphaScreen DNA substrate cleavage; note: nearly all actives have a fitted effect of over 40% in size
Target sequence (Q9NUW8 whole entry, looked up): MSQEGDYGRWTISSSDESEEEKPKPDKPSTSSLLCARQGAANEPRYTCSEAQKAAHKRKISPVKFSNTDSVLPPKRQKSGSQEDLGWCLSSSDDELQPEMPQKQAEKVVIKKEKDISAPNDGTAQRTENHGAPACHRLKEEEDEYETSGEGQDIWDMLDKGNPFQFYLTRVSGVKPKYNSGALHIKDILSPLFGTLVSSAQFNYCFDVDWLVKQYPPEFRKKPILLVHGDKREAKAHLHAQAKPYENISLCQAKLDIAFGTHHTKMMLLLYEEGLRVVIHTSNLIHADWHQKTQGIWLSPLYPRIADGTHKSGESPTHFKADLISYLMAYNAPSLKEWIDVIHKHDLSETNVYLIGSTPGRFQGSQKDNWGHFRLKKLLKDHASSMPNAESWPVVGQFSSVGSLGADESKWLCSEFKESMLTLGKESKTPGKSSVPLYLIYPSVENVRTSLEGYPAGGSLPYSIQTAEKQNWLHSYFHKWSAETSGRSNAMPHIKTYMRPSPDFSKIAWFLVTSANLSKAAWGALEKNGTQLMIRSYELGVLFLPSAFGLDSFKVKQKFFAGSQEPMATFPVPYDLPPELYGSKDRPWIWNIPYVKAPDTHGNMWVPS
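Steps: enzyme plus compound, 15 min RT; add biotin/phosphotyrosine-FITC oligonucleotide (15 nM final), react 5 min; add donor/acceptor beads (10 ug/ml final), 10 min; read AlphaScreen. Tdp1 at 1 nM final.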
IL1B secr inh: blocks inflammasome-driven IL-1 beta release; THP-1 LPS/ATP IL-1B secretion, AlphaLISA, 16 h; stronger effect = lower value; activity change, % at 57.5 µM; hit rate 4.7% among 360,000; in the data active = activity change below about -50%; inconclusive = mostly about -30% to -49%
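THP-1 cells pretreated 1 hr with compounds (up to 57.5 uM final), then stimulated with LPS (250 ng/mL final) plus ATP (1.25 mM final); secreted IL-1B measured by AlphaLISA after 16 hr, decreased signal indicating inhibition.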
DT40 TDP1 no CPT: qHTS for Inhibitors of human tyrosyl-DNA phosphodiesterase 1 (TDP1): qHTS in cells in absence of CPT; DT40 Tdp1-/- hTDP1 cells, no CPT, ATP luminescence, 48 h; Potency, µM (doses to about 46.2 µM), actives largely listed as inhibitors; hit rate 15% among 420,000; AID 686978, 2013; note: nearly all actives have a fitted effect of over 55% in size
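Growth kinetics read by CellTiter-Glo luminescence after ≥48 hr at 37 °C. Cells: DT40 Tdp1-/- stably carrying human TDP1, 400 per well, compound exposure in the absence of CPT (DMSO vehicle).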
HepG2 viability: counter-screen for TGF-b inhibitors: cytotoxicity in HepG2 cells; Potency, µM (doses to about 46.1 µM), hits mostly cytotoxic; HepG2 CAGA-GFP viability, ATP luminescence, 18 h; hit rate 0.76% among 410,000
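HepG2 CAGA-GFP cells (1000/well, DMEM with 1% FBS) received compound, then TGF-beta at 500 pg/mL final, and were incubated 18 hours at 37 degrees C. Viability was read by CellTiter-Glo luminescence. Media-only wells were set as complete cell-killing and DMSO as no toxicity.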
Each line names hits and unclear results; the compound was inactive in the other large screens; ! = not active in a repeat. Hits are enriched below; roughly 19% of the tested compounds scored in any of these assays. Unless noted, calls come from the whole dose curve; as a rule, active = well fitted curve in the direction sought with a large enough effect; inconclusive = small, poorly fitted or top-dose-only effect, or another doubt; inactive = no such curve, though single readings can be large; an effect the other way counts as inactive or inconclusive.

CC1CCCCC12NC(=O)N(CC(=O)Nc1ccc(OC(F)F)cc1)C2=O (stereo not drawn)	TDP1 cell CPT inconclusive, DT40 TDP1 no CPT inconclusive
CCCCS(=O)(=O)N1C2=NC(C(=O)OC)=C(C(=O)OC)[C@@H]3N(C)c4ccccc4[C@]23C[C@H]1C(=O)OC	none (no result: TDP1 cell CPT, TGFb SMAD3 inh, IL1B secr inh, DT40 TDP1 no CPT, HepG2 viability)
O=C(NC1CC1)C1CC(=O)N(c2cccc(Cl)c2)C1 (stereo not drawn)	none
COc1ccc(NC2=CC(c3ccc(OC)cc3)N(c3ccc(OC)cc3)C2=O)cc1 (stereo not drawn)	none
O=C(NCc1nnc(SCc2ccc(F)cc2)n1-c1ccccc1)C12CC3CC(CC(C3)C1)C2	TDP1 cell CPT 16.4µM, TGFb SMAD3 inh inconclusive, IL1B secr inh -79.1, DT40 TDP1 no CPT 5.8µM
COc1cccc(C2=N/C(=C\N(C)C)C(=O)O2)c1	TDP1 cell CPT inconclusive, IL1B secr inh -61, DT40 TDP1 no CPT 23µM
CCCCn1c(/N=C/c2c[nH]c3ccccc23)nc2ccccc21	TDP1 cell CPT inconclusive, TGFb SMAD3 inh inconclusive, IL1B secr inh -52.0, DT40 TDP1 no CPT 20.6µM
CCOC(=O)N1CCN(C(=O)c2cn(C)c(=O)c3c2c2ccccc2n3C)CC1	TDP1 cell CPT inconclusive, DT40 TDP1 no CPT 25µM
Cn1nc(C(=O)NCCc2ccc(Cl)cc2)c2c1-c1ccccc1S(=O)(=O)C2	TDP1 cell CPT inconclusive, DT40 TDP1 no CPT 29µM
Cc1nn(C)c2c1c(-c1ccccc1)cc(=O)n2Cc1ccccc1Cl	TDP1 cell CPT inconclusive, DT40 TDP1 no CPT inconclusive (no result: IL1B secr inh)
COC(=O)c1c(N2C(=O)[C@H]3[C@@H](C2=O)[C@]2(C(=O)Nc4c(C)cccc42)N2CCC[C@@H]32)sc(C)c1C	TDP1 cell CPT 21µM, DT40 TDP1 no CPT 10µM
CC(=O)c1ccc(N2CCN(C(=O)c3cc4c(s3)CCCC4)CC2)cc1	TDP1 cell CPT 23.1µM, TGFb SMAD3 inh inconclusive, DT40 TDP1 no CPT inconclusive
Cc1ccc(-n2ncc(C(=O)NCc3cccs3)c2C2CCN(C(=O)OC(C)(C)C)CC2)cc1	TDP1 cell CPT 23µM, DT40 TDP1 no CPT inconclusive (no result: IL1B secr inh)
CCOC(=O)N1CCN(C(=O)c2cc(-c3ccncc3)nc3ccccc23)CC1	TDP1 cell CPT 5.8µM, DT40 TDP1 no CPT 5.8µM
N#Cc1nc(-c2cccc3ccccc23)oc1NCCN1CCCCC1	TDP1 cell CPT 18.4µM, IL1B secr inh inconclusive, DT40 TDP1 no CPT 16.4µM, HepG2 viability 22.4µM
CCN(C(=O)COC(=O)CCc1ccc(OC)cc1)c1c(N)n(Cc2ccccc2)c(=O)[nH]c1=O	none
COc1cc(NC(=O)Cn2c(C)cc(C)c(C#N)c2=O)cc(OC)c1	none (no result: IL1B secr inh)
COc1cc2c(cc1OC)C(C)N(C(=O)c1sccc1C)CC2 (stereo not drawn)	TDP1 cell CPT inconclusive, IL1B secr inh inconclusive
COc1ccc(-c2c(C#Cc3ccsc3)c3cc(-c4ccc(OC)c(F)c4)ccc3n2C)cc1	TDP1 cell CPT inconclusive, DT40 TDP1 no CPT inconclusive
COc1cccc(CNC(=O)c2ccc3c(c2)sc2nc(-c4ccccc4)cn23)c1OC	TDP1 cell CPT 9.2µM, TGFb SMAD3 inh inconclusive, DT40 TDP1 no CPT 5.8µM (no result: IL1B secr inh)
CCN(Cc1nc2cc(Cl)ccc2c(=O)[nH]1)C(=O)c1cc(C2CC2)nn1-c1ccccc1	TDP1 cell CPT 5.2µM, TGFb SMAD3 inh inconclusive, DT40 TDP1 no CPT 2.9µM
Cc1ccc(NS(=O)(=O)c2ccc(Cl)cc2)cc1C	none (no result: TDP1 cell CPT, TGFb SMAD3 inh, IL1B secr inh, DT40 TDP1 no CPT, HepG2 viability)
Cc1nc2ccccc2nc(=O)c1NNc1ccccc1	TGFb SMAD3 inh inconclusive, DT40 TDP1 no CPT inconclusive
Cc1ccc(S(=O)(=O)Nc2ccc3c(c2)OCCO3)c(C)c1NS(C)(=O)=O	TDP1 cell CPT inconclusive, DT40 TDP1 no CPT 10.3µM
Cc1cccc(C)c1NC(=O)CN1CCc2ccccc2C1	TDP1 cell CPT 10µM, DT40 TDP1 no CPT 16µM (no result: TDP1 inh)
CC(C)C[C@H]1CN([C@@H](Cc2ccc(O)cc2)CN2CCCC2CN2C(=S)NC[C@@H]2Cc2ccccc2)C(=S)N1CC1CCCCC1 (stereo partly drawn)	TDP1 cell CPT 16.4µM, DT40 TDP1 no CPT 14.6µM (no result: TGFb SMAD3 inh, TDP1 inh, HepG2 viability)
Cc1ccc(-c2nc3sc4c(c3c(=O)n2N)CC(C)(C)OC4)cc1	IL1B secr inh inconclusive, DT40 TDP1 no CPT inconclusive
N#CC(C#N)=C1C=C2C=C(N3CCCCC3)CCC2CC1 (stereo not drawn)	TDP1 cell CPT 26µM, DT40 TDP1 no CPT 21µM
